Reference: PubChem BioAssay AID1159580 (chemical genetic matrix, 2015)
Out of some 5,500 compounds screened, about 2,000 (36%) were called active. About 18% were inconclusive and are not listed. No stated cut-off is given here; in the data, active means normalized growth mostly below about 0.91 (no sharp cut-off); inconclusive means no clear call, values can overlap the other calls; inactive means mostly above about 0.92. The list shows a part of the results.

Test: chemical genetic growth profiling, strain panel (AID 1159580);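 further: tested at 20 µM; growth read once vehicle control cultures reached saturation at 30 °C; 1 = growth at the plate median or of vehicle wells; lower values mean less growth of the strain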
Conditions: growth OD
[1] = S. cerevisiae deletion strains, locus YDL101C, strain DUN1, active compounds read low
[2] = S. cerevisiae deletion strains, locus YHR030C, strain SLT2, active compounds read low

Measured: normalized growth

O=C(O/N=C1/CCCc2[nH]c3ccccc3c21)C1CCCCC1
inactive: S. cerevisiae deletion strains, locus YAR019C, strain CDC15, active compounds read low 0.972 | S. cerevisiae deletion strains, locus YBL105C, strain PKC1, active compounds read low 0.959 | S. cerevisiae deletion strains, locus YBR135W, strain CKS1, active compounds read low 0.964 | S. cerevisiae deletion strains, locus YBR136W, strain MEC1, active compounds read low 0.947 | S. cerevisiae deletion strains, locus YBR160W, strain CDC28, active compounds read low 0.962 | S. cerevisiae deletion strains, locus YDL017W, strain CDC7, active compounds read low 0.955 | S. cerevisiae deletion strains, locus YDL028C, strain MPS1, active compounds read low 0.962 | [1] 0.973 | S. cerevisiae deletion strains, locus YDL108W, strain KIN28, active compounds read low 0.931 | S. cerevisiae deletion strains, locus YDL132W, strain cdc53, active compounds read low 0.97 | S. cerevisiae deletion strains, locus YDL214C, strain PRR2, active compounds read low 0.881 | S. cerevisiae deletion strains, locus YDR052C, strain DBF4, active compounds read low 0.971 | S. cerevisiae deletion strains, locus YDR054C, strain cdc34, active compounds read low 0.951 | S. cerevisiae deletion strains, locus YDR226W, strain ADK1, active compounds read low 0.962 | S. cerevisiae deletion strains, locus YDR477W, strain SNF1, active compounds read low 0.905 | S. cerevisiae deletion strains, locus YER123W, strain YCK3, active compounds read low 0.821 | S. cerevisiae deletion strains, locus YER133W, strain GLC7, active compounds read low 0.888 | S. cerevisiae deletion strains, locus YFL009W, strain cdc4, active compounds read low 0.973 | S. cerevisiae deletion strains, locus YFL029C, strain CAK1, active compounds read low 0.966 | S. cerevisiae deletion strains, locus YFR003C, strain YPI1, active compounds read low 0.961 | S. cerevisiae deletion strains, locus YFR019W, strain FAB1, active compounds read low 0.918 | S. cerevisiae deletion strains, locus YFR028C, strain CDC14, active compounds read low 0.975 | S. cerevisiae deletion strains, locus YGR040W, strain KSS1, active compounds read low 0.856 | S. cerevisiae deletion strains, locus YGR052W, strain FMP48, active compounds read low 0.914 | S. cerevisiae deletion strains, locus YGR092W, strain DBF2, active compounds read low 0.845 | [2] 0.971 | S. cerevisiae deletion strains, locus YHR079C, strain IRE1, active compounds read low 0.963 | S. cerevisiae deletion strains, locus YHR082C, strain KSP1, active compounds read low 0.899 | S. cerevisiae deletion strains, locus YHR205W, strain SCH9, active compounds read low 0.873 | S. cerevisiae deletion strains, locus YIL147C, strain SLN1, active compounds read low 0.962 | S. cerevisiae deletion strains, locus YJL095W, strain BCK1, active compounds read low 0.942 | S. cerevisiae deletion strains, locus YJL128C, strain PBS2, active compounds read low 0.935 | S. cerevisiae deletion strains, locus YJL157C, strain FAR1, active compounds read low 0.884 | S. cerevisiae deletion strains, locus YJR016C, strain ILV3, active compounds read low 0.951 | S. cerevisiae deletion strains, locus YJR066W, strain TOR1 (second series), active compounds read low 0.902 | S. cerevisiae deletion strains, locus YJR066W, strain TOR1, active compounds read low 0.895 | S. cerevisiae deletion strains, locus YKL048C, strain ELM1, active compounds read low 0.925 | S. cerevisiae deletion strains, locus YKL067W, strain YNK1, active compounds read low 0.909 | S. cerevisiae deletion strains, locus YKL101W, strain HSL1, active compounds read low 0.878 | S. cerevisiae deletion strains, locus YKL193C, strain SDS22, active compounds read low 0.97 | S. cerevisiae deletion strains, locus YKL203C, strain TOR2, active compounds read low 0.931 | S. cerevisiae deletion strains, locus YLR113W, strain HOG1, active compounds read low 0.966 | S. cerevisiae deletion strains, locus YLR133W, strain CKI1, active compounds read low 0.9 | S. cerevisiae deletion strains, locus YLR403W, strain SFP1, active compounds read low 0.903 | S. cerevisiae deletion strains, locus YML070W, strain DAK1, active compounds read low 0.846 | S. cerevisiae deletion strains, locus YMR001C, strain CDC5, active compounds read low 0.966 | S. cerevisiae deletion strains, locus YMR205C, strain PFK2 (second series), active compounds read low 0.895 | S. cerevisiae deletion strains, locus YMR277W, strain FCP1, active compounds read low 0.956 | S. cerevisiae deletion strains, locus YNL006W, strain LST8, active compounds read low 0.992 | S. cerevisiae deletion strains, locus YNL020C, strain ARK1, active compounds read low 0.872 | S. cerevisiae deletion strains, locus YNL161W, strain CBK1, active compounds read low 0.963 | S. cerevisiae deletion strains, locus YNL183C, strain NPR1, active compounds read low 0.896 | S. cerevisiae deletion strains, locus YNL207W, strain RIO2, active compounds read low 0.959 | S. cerevisiae deletion strains, locus YNL222W, strain SSU72, active compounds read low 0.967 | S. cerevisiae deletion strains, locus YNL307C, strain MCK1 (second series), active compounds read low 0.911 | S. cerevisiae deletion strains, locus YOL078W, strain AVO1, active compounds read low 0.963 | S. cerevisiae deletion strains, locus YOL136C, strain PFK27, active compounds read low 0.857 | S. cerevisiae deletion strains, locus YOR061W, strain CKA2, active compounds read low 0.845 | S. cerevisiae deletion strains, locus YOR119C, strain RIO1, active compounds read low 0.948 | S. cerevisiae deletion strains, locus YOR231W, strain MKK1, active compounds read low 0.951 | S. cerevisiae deletion strains, locus YOR329C, strain SCD5, active compounds read low 0.972 | S. cerevisiae deletion strains, locus YPL031C, strain PHO85, active compounds read low 0.894 | S. cerevisiae deletion strains, locus YPL153C, strain RAD53, active compounds read low 0.887 | S. cerevisiae deletion strains, locus YPL204W, strain HRR25, active compounds read low 0.908 | S. cerevisiae deletion strains, locus YPL209C, strain IPL1, active compounds read low 0.965 | S. cerevisiae deletion strains, locus YPL256C, strain CLN2, active compounds read low 0.933 | S. cerevisiae deletion strains, locus YPR025C, strain CCL1, active compounds read low 0.961 | S. cerevisiae deletion strains, locus YPR106W, strain ISR1, active compounds read low 0.962 | S. cerevisiae deletion strains, locus YPR111W, strain DBF20, active compounds read low 0.969 | S. cerevisiae deletion strains, strain NNK1, active compounds read low 0.967 | S. cerevisiae deletion strains, strain TSCII, active compounds read low 0.967

Cn1c2c(c3ccccc31)/C(=N\OC(=O)c1ccc(Cl)cc1Cl)CCC2
inactive: S. cerevisiae deletion strains, locus YAL013W, strain DEP1, active compounds read low 1.01 | S. cerevisiae deletion strains, locus YBR229C, strain ROT2, active compounds read low 1.03 | [1] 1.02 | S. cerevisiae deletion strains, locus YDL134C, strain PPH21, active compounds read low 1.02 | S. cerevisiae deletion strains, locus YDR150W, strain NUM1, active compounds read low 1.04 | S. cerevisiae deletion strains, locus YEL061C, strain CIN8, active compounds read low 0.957 | S. cerevisiae deletion strains, locus YGR078C, strain PAC10, active compounds read low 1.03 | S. cerevisiae deletion strains, locus YGR229C, strain SMI1, active compounds read low 1.02 | [2] 1.07 | S. cerevisiae deletion strains, locus YHR087W, strain rtc3, active compounds read low 0.986 | S. cerevisiae deletion strains, locus YJL187C, strain SWE1, active compounds read low 1.01 | S. cerevisiae deletion strains, locus YJR043C, strain POL32, active compounds read low 1.02 | S. cerevisiae deletion strains, locus YJR075W, strain HOC1, active compounds read low 1.01 | S. cerevisiae deletion strains, locus YKL190W, strain CNB1, active compounds read low 1.01 | S. cerevisiae deletion strains, locus YLR039C, strain RIC1, active compounds read low 1.01 | S. cerevisiae deletion strains, locus YLR058C, strain SHM2 (second series), active compounds read low 1.02 | S. cerevisiae deletion strains, locus YLR085C, strain ARP6, active compounds read low 0.977 | S. cerevisiae deletion strains, locus YLR262C, strain YPT6, active compounds read low 1.15 | S. cerevisiae deletion strains, locus YML094W, strain GIM5, active compounds read low 1 | S. cerevisiae deletion strains, locus YMR219W, strain ESC1, active compounds read low 1 | S. cerevisiae deletion strains, locus YMR263W, strain SAP30, active compounds read low 0.986 | S. cerevisiae deletion strains, locus YNL128W, strain TEP1, active compounds read low 1.01 | S. cerevisiae deletion strains, locus YNL153C, strain GIM3, active compounds read low 1.04 | S. cerevisiae deletion strains, locus YNL298W, strain CLA4 (second series), active compounds read low 1.01 | S. cerevisiae deletion strains, locus YNL322C, strain KRE1, active compounds read low 1.01 | S. cerevisiae deletion strains, locus YNR030W, strain Alg12, active compounds read low 1.03 | S. cerevisiae deletion strains, locus YPL055C, strain LGE1, active compounds read low 0.982 | S. cerevisiae deletion strains, locus YPL241C, strain CIN2, active compounds read low 0.98 | S. cerevisiae deletion strains, locus YPR135W, strain CTF4, active compounds read low 1.11 | S. cerevisiae strains, strain wild type, active compounds read low 1.02
